Measured values taken from PubChem BioAssay (NCATS).
Inconclusive results are not listed. Values without a mark were called inactive. Calls follow the shape of the dose curve; as a rule, active = well fitted inhibition curve with a large enough effect; inconclusive = small, poorly fitted or top-dose-only effect; inactive = flat fitted curve, though single readings scatter.

Test: qHTS to identify inhibitors of the type 1 interferon - major histocompatibility complex class I in skeletal muscle: primary screen against the NCATS Pharmaceutical Collection (AID 1347407);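 also: luminescence of HiBiT knocked into endogenous HLA-B as interferon-induced MHC class I level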
Conditions: human skeletal muscle cells, IFN-b-induced MHC-I HiBiT luminescence, 24 h; series mostly up to 45.9 µM; activity change, negative = inhibition: at the top concentration
How it was run: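 Cells were seeded with 4 ng/ml IFN-beta, incubated 1 h, then dosed with compounds over eight 1:5 steps up to 46 uM final. After 24 h at 37 C, HiBiT lytic reagent was added and luminescence read after 10 min lysis in the dark.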
% is scaled to controls: 0 for no effect and ±100 for the full control effect.

Going from `OC[C@H]1O[C@@H](n2cnc3c(=S)nc[nH]c32)[C@H](O)[C@@H]1O` to `OCc1ccccc1O`, the “activity change, negative = inhibition” value rises from -16.8% to 5.41%.

Compared with `CN1CCN(CCCN2c3ccccc3Sc3ccc(S(=O)(=O)N(C)C)cc32)CC1`, `CN1CCC(=C2c3ccccc3Sc3ccccc32)CC1` is lower in “activity change, negative = inhibition” value: -4.63% for the first, -18% for the second.

Going from `COc1cccc(CCc2ccccc2OCC(CN(C)C)OC(=O)CCC(=O)O)c1` (stereo unspecified) to `CCCCOc1cc(C(=O)NCCN(CC)CC)c2ccccc2n1`, the “activity change, negative = inhibition” value rises from -15.6% to -5.95%.

Going from `CC1(C)O[C@@H]2C[C@H]3[C@@H]4CCC5=CC(=O)CC[C@]5(C)[C@@]4(F)[C@@H](O)C[C@]3(C)[C@]2(C(=O)CCl)O1` to `Cc1c(F)c(N2CCNC(C)C2)cc2c1c(=O)c(C(=O)O)cn2C1CC1` (stereo unspecified), the “activity change, negative = inhibition” value rises from -18.9% to 1.07%.

Compared with `O=C1[C@H]2CCCC[C@H]2C(=O)N1CCCCN1CCN(c2nsc3ccccc23)CC1`, `C[C@@H]1CN(CCCn2c3ccccc3c3ccccc32)C[C@H](C)N1` is lower in “activity change, negative = inhibition” value: 4.59% for the first, -8.68% for the second.

First: Oc1c(I)cc(Cl)c2cccnc12
Second: CCOC(=O)OC(C)OC1=C(C(=O)Nc2ccccn2)N(C)S(=O)(=O)c2ccccc21 (stereo unspecified)
The “activity change, negative = inhibition” value of the first is lower: -1.49% for the first, 5.65% for the second.

Going from `COCc1c(C(C)C)nc(C(C)C)c(/C=C/[C@@H](O)C[C@@H](O)CC(=O)O)c1-c1ccc(F)cc1` to `O=C(CCCN1CCC(O)(c2ccc(Br)cc2)CC1)c1ccc(F)cc1`, the “activity change, negative = inhibition” value rises from -29.2% to -10.3%.

For `c1ccc(OCc2ccc(CCCN3CCOCC3)cc2)cc1`, the “activity change, negative = inhibition” value was -21.6%.

In the case of `N[C@@H](CCC(=O)N[C@@H](CS)C(=O)NCC(=O)O)C(=O)O`, the “activity change, negative = inhibition” value is reported as -0.259% [at 19 µM].
